Measured values taken from PubChem BioAssay (NCATS).
Inconclusive results are not listed. A call without a number means that no potency is given here. A number with no mark means an inactive call. Active and inactive are the calls of the source. The call rests on the fitted dose curve; in most records, active means well fitted curve in the direction sought with a large enough effect; inconclusive means small, poorly fitted or top-dose-only effect, or another doubt; inactive means no such curve, though single readings can be large; an effect the other way counts as inactive or inconclusive. Peptide text beside a SMILES is read from it. * marks the point of attachment. AFC = O=c1cc(C(F)(F)F)c2ccc(N*)cc2o1

What was measured:
[1] = target: Aldehyde dehydrogenase, mitochondrial (Homo sapiens) (UniProt P05091); experiment: qHTS for Inhibitors of the Aldehyde Dehydrogenase Family (ALDH2) Primary screen (AID 2061308); further: nearly all actives have a fitted effect of over 55% in size
[2] = target: Retinaldehyde dehydrogenase 3 (Homo sapiens) (UniProt P47895); experiment: qHTS for Inhibitors of the Aldehyde Dehydrogenase Family (ALDH1A3) Validation screen (AID 2061312); further: nearly all actives have a fitted effect of over 45% in size
[3] = target: Retinaldehyde dehydrogenase 3 (Homo sapiens) (UniProt P47895); experiment: qHTS for Inhibitors of the Aldehyde Dehydrogenase Family (ALDH1A3) Primary screen (AID 2061315)

Compound: CC[C@@H](N)CNc1ccnc(-c2cc(-c3cnn(C)c3)ccc2O)n1
- Potency [1]: inactive
- Potency [2]: inactive
- Potency [3]: inactive

Compound: Cc1sc2c(c1C)C(c1ccc(Cl)cc1)=N[C@H](CC(=O)NCCCCNC(=O)COc1cccc3c1C(=O)N([C@H]1CCC(=O)NC1=O)C3=O)c1nnc(C)n1-2
- Potency [1]: inactive
- Potency [3]: inactive

Compound: OCCc1ccc(O[C@@H]2O[C@H](CO)[C@@H](O)[C@H](O)[C@H]2O)cc1
- Potency [1]: inactive
- Potency [3]: inactive

Compound: COC(=O)/C=C/C=C/C(=O)OC1C=C2COC(=O)C2(O)C2(C)CCCC(C)(C)C12 (stereo not drawn)
- Potency [1]: inactive
- Potency [3]: inactive

Compound: Cc1nccn1CC1CCc2c(c3ccccc3n2C)C1=O (stereo not drawn)
- Potency [1]: inactive
- Potency [3]: inactive

Compound: C=C1C2(C)CC3C4(C)C=CC(=O)OC(C)(C)C4CCC3(C)C1(C(=O)OC)C(=O)C(C)(O)C2=O (stereo not drawn)
- Potency [1]: inactive
- Potency [3]: inactive

Compound: COC(=O)C[C@H]1C(C)(C)[C@H](OC(=O)C(C)C)C2CC3=C4CC(=O)O[C@@H](c5ccoc5)[C@]4(C)CCC3[C@@]1(C)C2=O (stereo partly drawn)
- Potency [1]: inactive
- Potency [3]: inactive

Compound: CC1(C)CC[C@]2(C(=O)O)CC[C@]3(C)C(=CCC4[C@@]5(C)C[C@H](O)[C@H](O[C@@H]6O[C@H](CO)[C@@H](O)[C@H](O)[C@H]6O)[C@@](C)(CO)C5[C@H](O)C[C@]43C)[C@@H]2C1 (stereo partly drawn)
- Potency [1]: inactive
- Potency [3]: inactive

Compound: COc1ccc(CNC(=O)c2sc3nc(C)cc(C)c3c2N)cc1
- Potency [1]: inactive
- Potency [3]: inactive

Compound: C[C@@H]1C[C@H](O[C@@H]2O[C@H](CO[C@@H]3OC[C@](O)(CO)[C@H]3O)[C@@H](O)[C@H](O)[C@H]2O)CC(C)(C)[C@H]1/C=C/[C@@H](C)O
- Potency [1]: inactive
- Potency [3]: inactive

Compound: C=C(C(=O)O)C1CC(O)C2(C)CCCC(=C)C2C1 (stereo not drawn)
- Potency [1]: inactive
- Potency [3]: inactive

Compound: COc1cc2c(cc1O)CC(O)(CO)C(CO)C2c1ccc(OC2OC(CO)C(O)C(O)C2O)c(OC)c1 (stereo not drawn)
- Potency [1]: inactive
- Potency [3]: inactive

Compound: CCOc1ccc(-c2nn3ncccc3c2-c2ccc(S(C)(=O)=O)cc2)cc1
- Potency [1]: inactive
- Potency [3]: inactive

Compound: C[C@@]1(O)[C@H](O)[C@@H](CO)O[C@H]1n1ccc(N)nc1=O
- Potency [1]: inactive
- Potency [3]: inactive

Compound: C[C@H]1CC(=O)C2=C(C1)C(O)C(O)[C@@]1(O)[C@H]2C(=O)c2cccc(O)c2[C@@H]1O (stereo partly drawn)
- Potency [1]: inactive
- Potency [3]: inactive

Compound: C[C@@H]1O[C@@H](O[C@H]2[C@H](O)[C@@H](O[C@@H]3O[C@H](CO)[C@@H](O)[C@H](O[C@@H]4O[C@H](CO)[C@@H](O)[C@H](O)[C@H]4O)[C@H]3O)[C@H](O[C@H]3CC[C@@]4(C)C(=CC[C@@H]5C4CC[C@@]4(C)C5C[C@@H]5OC6(CC[C@@](C)(CO[C@@H]7O[C@H](CO)[C@@H](O)[C@H](O)[C@H]7O)O6)[C@@H](C)[C@@H]54)C3)O[C@@H]2CO)[C@H](O)[C@H](O)[C@H]1O (stereo partly drawn)
- activity change, negative = inhibition [1]: 9.58% [at 11.2 µM]
- activity change, negative = inhibition [3]: 9.26% [at 11.2 µM]

Compound: CC12CCC(C(OC3OC(COC4OCC(O)(CO)C4O)C(O)C(O)C3O)C1)C(C)(C)O2 (stereo not drawn)
- Potency [1]: inactive
- Potency [3]: inactive

Compound: CC(=O)N[C@@H](Cc1c[nH]c2ccccc12)C(=O)N[C@@H](CCC(=O)O)C(=O)N[C@@H](Cc1cnc[nH]1)C(=O)N[C@@H](CC(=O)O)C(=O)Nc1ccc2c(C(F)(F)F)cc(=O)oc2c1 (Ac-WEHD-{AFC})
- Potency [1]: inactive
- Potency [3]: inactive

Compound: CCC[C@@H](NC(=O)N1C(=O)C(CC)(CC)[C@@H]1Oc1ccc(C(=O)N2CCN(C)CC2)cc1)c1ccc2c(c1)OCO2
- Potency [1]: inactive
- Potency [3]: inactive

Compound: CC1(C)CC[C@]2(C(=O)O[C@@H]3O[C@H](CO[C@@H]4O[C@H](CO)[C@@H](O)[C@H](O)[C@H]4O)[C@@H](O)[C@H](O[C@@H]4O[C@H](CO)[C@@H](O)[C@H](O)[C@H]4O)[C@H]3O)[C@H](O)C[C@]3(C)C(=CCC4[C@@]5(C)CC[C@H](O[C@@H]6OC[C@@H](O)[C@H](O)[C@H]6O)[C@@](C)(C(=O)O)C5CC[C@]43C)[C@@H]2C1 (stereo partly drawn)
- Potency [1]: inactive
- Potency [3]: inactive

Compound: Fc1ccc(-c2c3cccc(C(F)(F)F)c3nn2Cc2ccc(F)cc2Cl)cc1
- Potency [1]: inactive
- Potency [3]: inactive

Compound: C[C@@H]1O[C@@H](O[C@@H]2[C@@H](O)[C@H](O[C@H]3[C@H](O[C@H]4CC[C@@]5(C)C(CC[C@]6(C)C5CC=C5[C@@H]7CC(C)(C)CC[C@]7(C(=O)O[C@@H]7O[C@H](CO)[C@@H](O)[C@H](O)[C@H]7O)CC[C@]56C)C4(C)C)O[C@H](C(=O)O)[C@@H](O)[C@@H]3O)OC[C@H]2O)[C@H](O)[C@H](O)[C@H]1O (stereo partly drawn)
- Potency [1]: inactive
- Potency [3]: inactive

Compound: C[C@@H]1O[C@@H](O[C@H]2[C@H](O[C@H]3[C@H](O[C@H]4CC[C@@]5(C)C(CC[C@]6(C)C5CC=C5[C@@H]7CC(C)(C)C[C@@H](O)[C@]7(C)CC[C@]56C)C4(C)C)O[C@H](C(=O)O)[C@@H](O)[C@@H]3O)O[C@H](C(=O)O)[C@H](O)[C@@H]2O)[C@H](O)[C@H](O)[C@H]1O (stereo partly drawn)
- Potency [1]: inactive
- Potency [3]: inactive

Compound: CC(=O)O[C@H]1[C@@]2(O)C[C@H](C)[C@H](OC(=O)c3ccccc3)[C@@H]2[C@@H](OC(=O)CO)[C@]2(OC(C)=O)C[C@H]3C(=O)C(C)(C)C[C@@H]3[C@@]1(C)[C@H]2OC(C)=O
- Potency [1]: inactive
- Potency [3]: inactive

Compound: CC(=O)OCC(=O)O[C@@H]1[C@H]2[C@@H](OC(=O)c3ccccc3)[C@@H](C)C[C@]2(O)[C@H](OC(C)=O)C2(C)[C@H]3CC(C)(C)C(=O)[C@@H]3CC1(OC(C)=O)[C@@H]2OC(C)=O (stereo partly drawn)
- Potency [1]: inactive
- Potency [3]: inactive

Compound: C[C@H]1CC(=O)Nc2cccc(-c3cnn(C(C)(C)C)c3)c2N1
- Potency [1]: inactive
- Potency [3]: inactive

Compound: C=C1C(O)C[C@@H]2C(C(=O)O)=CO[C@@H](O[C@@H]3O[C@H](CO)[C@@H](O)[C@H](O)[C@H]3OC(=O)c3ccc(O)cc3)[C@H]12 (stereo partly drawn)
- Potency [1]: inactive
- Potency [3]: inactive

Compound: COC(=O)C1=COC(OC2OC(CO)C(O)C(O)C2O)C2C(C)CC(=O)C12O (stereo not drawn)
- Potency [1]: inactive
- Potency [3]: inactive

Compound: CC1(C)CCC2(C(=O)OC3OC(COC4OC(CO)C(O)C(O)C4O)C(O)C(O)C3O)CCC3(C)C(=CCC4C5(C)CCC(O)C(C)(C(=O)O)C5CCC43C)C2C1O (stereo not drawn)
- Potency [1]: inactive
- Potency [3]: inactive

Compound: H-DPPDPDRFYGMM-NH2
- Potency [1]: inactive
- Potency [3]: inactive

Compound: CCOc1ncc(S(=O)(=O)N2CCN(CC)CC2)cc1-c1nc2c(CC)n(CCOC)nc2c(=O)[nH]1
- Potency [1]: inactive
- Potency [3]: inactive

Compound: FC(F)(F)c1cc(-c2ncn(/C=C\c3nnco3)n2)cc(C(F)(F)F)c1
- Potency [1]: inactive
- Potency [3]: inactive

Compound: C=C1C(OC(C)=O)CCC2(C)CC3(O)OC(=O)C(C)=C3CC12 (stereo not drawn)
- Potency [1]: inactive
- Potency [3]: inactive

Compound: C/C1=C\[C@H]2OC(=O)[C@@H](C)[C@@H]2CC/C(C(=O)O)=C/CC1
- Potency [1]: inactive
- Potency [3]: inactive

Compound: C=CC(C)(C)C1(CC2NC(=O)C3CCCN3C2=O)C(=O)Nc2cc3c(cc21)C=CC(C)(C)O3 (stereo not drawn)
- Potency [1]: inactive
- Potency [3]: inactive

Compound: CC(=O)c1c(C)cc(O[C@@H]2O[C@H](CO)[C@@H](O)[C@H](O)[C@H]2O)cc1O
- Potency [1]: inactive
- Potency [3]: inactive
